These results are taken from PubChem BioAssay (Tox21).

Structures are written as SMILES. Inconclusive results are not listed. A call without a number means that no potency is given here. Unmarked numbers belong to inactive results. Calls of active or inactive are those of the source. The call rests on the fitted dose curve.

The assay in a line: p53 small molecule agonists, cell-based qHTS assay with rat liver microsomes: qHTS cell viability counter screen (AID 1963580). Further: nearly all actives have a fitted effect of over 45% in size. To be noted: p53RE-bla HCT-116 + rat microsomes, ATP viability, 16 h; series mostly up to 66 µM. From the text: National Center for Advancing Translational Sciences [NCATS]
Division of Preclinical Innovation [DPI]
U.S. Environmental Protection Agency [EPA]
National Institutes of Environmental Health Sciences [NIEHS]
National Toxicology Program [NTP]
U.S. Food and Drug Administration [FDA]
p53, a tumor suppressor protein, is activated following cellular insult, including DNA damage and other cellular stresses. The activation of p53 regulates cell fate by inducing DNA repair, cell cycle arrest, apoptosis, or cellular senescence. The activation of p53, therefore, is a good indicator of DNA damage and other cellular stresses. The CellSensor p53RE-bla HCT-116 cell line contains a stably integrated beta-lactamase reporter gene under control of the p53 response elements. The activation of the reporter gene under culture conditions can be detected by fluorescence intensity. This cell line was used to screen the Tox21 10K compound library in the condition of presence of rat liver microsomes and to identify agonists that activate the p53 signaling pathway after in vitro metabolic activation (Ooka et al., Archive of Toxicology 96:1975-1987, 2022). The cytotoxicity of the Tox21 compound library against the p53 RE-bla HCT-116 cell line was tested in parallel by measuring the intra cellular ATP content in the same wells.
Tox21 Assay Protocol Summary:
The p53RE-bla cells were dispensed at 4,000cells/3ul/well in 1536-well black-clear bottom plates. After the assay plates were incubated at 37 C, 5% CO2 incubator for 5 hours, 23 nL of compounds dissolved in DMSO, positive controls or DMSO only was transferred to the assay plate. Following compound addition, 3 uL of rat liver microsomes (Molecular Toxicology, Boone, NC) at final concentration of 0.5 mg/mL and 1uL of B-Nicotinamide adenine dinucleotide 2'-phosphate (NADPH) at final concentration of 0.5 mg/mL were transferred to the assay plate. The plates were incubated at 37 C for 16 hours. 1 uL of LiveBLAzer detection mixture was added to each well and the plates were incubated at room temperature in the dark for 2 h. Fluorescence intensity at 460 and 530 nm emission and 405 nm excitation were measured by an Envision plate reader. For cell viability readout that measures cytotoxicity, 4 ul/well of CellTiter-Glo reagent was added into the assay plates using a Flying Reagent Dispenser. After 30 min incubation at room temperature, the luminescence intensity in the plates was measured using a ViewLux plate reader.
As for `CN1CC(=O)N2[C@H](c3ccc4c(c3)OCO4)c3[nH]c4ccccc4c3C[C@@H]2C1=O`, the Potency result is “inactive”.
On the same count and under the same terms, the entry for `CCCCCCCCCCOC(=O)c1ccccc1C(=O)OCCCCCCCC` is “inactive”.
For the compound `C(=C(c1ccccc1)c1ccccc1)c1ccccc1`, the Potency entry was “inactive”.
On the same count and under the same terms, the entry for `CCc1cc(C(C)(C)C)c(O)c(C(C)(C)C)c1` is “inactive”; for `CCN(CC)c1cccc(O)c1` it is “inactive”.
Regarding `C[C@](N)(Cc1ccc(O)cc1)C(=O)O`, the activity change, negative = cytotoxicity is -5.36% [at 5.99 µM].
On to `N#Cc1ccc(C(c2ccc(C#N)cc2)n2cncn2)cc1`, for which the Potency entry is “inactive”.
On the same count and under the same terms, the entry for `Cc1nnc(SCC2=C(C(=O)O)N3C(=O)[C@@H](NC(=O)Cn4cnnn4)[C@H]3SC2)s1` is “inactive”; for `O=C(O)c1ccc(S(=O)(=O)O)cc1C(=O)O` it is “inactive”; for `CC(=O)S[C@@H]1CC2=CC(=O)CC[C@]2(C)[C@H]2CC[C@@]3(C)[C@@H](CC[C@@]34CCC(=O)O4)[C@H]12` it is “inactive”.
Same read-out and setting: next, `C=C(C)C(=O)OCCOc1ccccc1`: “inactive”; `CNCc1ccc(NC(=O)c2c[nH]c3c2C(=O)CCC3)cc1`: “inactive”; `CNCCCCOc1ccccc1Cc1ccccc1`: “inactive”.
The same measure, in the same setting: the entry for `c1ccc(C(O[C@@H]2CCCN(CCc3ccc4c(c3)OCO4)C2)c2ccccc2)cc1` is “inactive”.
Consider `COc1cc2ncnc(Nc3cccc(Cl)c3)c2cc1OC`, for which the activity change, negative = cytotoxicity was -3.32% [at 13.5 µM].
For the compound `CCOC(=O)COc1ccc2c(C)c(CCN(CC)CC)c(=O)oc2c1Cl`, the Potency entry was “inactive”.
Still for that read-out and setting: next, `O=C1N=C(O)CN1/N=C/c1ccc(-c2ccc([N+](=O)[O-])cc2)o1`: “inactive”; `Cc1ccc(C(=O)C(C)CN2CCCCC2)cc1` (stereo not given): “inactive”.
In the case of `CC(C)(CO)[N+](=O)[O-]`, the Potency entry was “inactive”.
On the same count and under the same terms, next, `CC/C=C\CCOC(C)OCC` (stereo not given): “inactive”.
Consider `CCCCCCCCCCCCCCC[C@H](O)[C@@H](N)CO`, for which the Potency entry is “inactive”.
On the same count and under the same terms, the entry for `CC(C(=O)O)c1ccc(C(=O)c2cccs2)cc1` (stereo not given) is “inactive”; for `CN1CCC[C@@H]1c1cccnc1` it is “inactive”; for `CCN1CCOCC1` it is “inactive”.
In the case of `Cn1c(=O)c2c(ncn2CCO)n(C)c1=O`, the Potency entry was “inactive”.
Turning to `O=C(Nc1ccc(Cl)cc1)Nc1ccc(Cl)c(C(F)(F)F)c1`, the Potency entry was “inactive”.
Same read-out and setting: the entry for `CCO[C@H](Cc1ccc(OCCc2ccc(OS(C)(=O)=O)cc2)cc1)C(=O)O` is “inactive”; for `O=Cc1ccccc1S(=O)(=O)O` it is “inactive”; for `CO/N=C(/C(=O)N[C@@H]1C(=O)N2C(C(=O)OCOC(=O)C(C)(C)C)=C(C)CS[C@H]12)c1csc(N)n1` it is “inactive”.
On the same count and under the same terms, next, `CCCCCCCCCCCCCC(=O)OC`: “inactive”; `Cc1ccc(Cl)cc1N`: “inactive”; `C=Cc1ccc(OC(C)=O)cc1`: “inactive”.
With `O=S(=O)(O)c1cc(O)c2ccc(Nc3ccccc3)cc2c1`, the Potency entry was “inactive”.
On the same count and under the same terms, next, `CN(C)c1ccc(O)c2c1C[C@H]1C[C@H]3[C@H](N(C)C)C(=O)C(C(N)=O)=C(O)[C@@]3(O)C(=O)C1=C2O`: “inactive”; `CC(=O)/C=C/C=C1/C2CCC(C2)C1(C)C` (stereo not given): “inactive”; `C=CCCCCCCCCOC(C)=O`: “inactive”.
Still for that read-out and setting: the entry for `C=CCCCCCC` is “inactive”.
In the case of `CNCC[C@H](Oc1cccc2ccccc12)c1cccs1`, the Potency entry was “inactive”.
Take `CCN(CCC#N)c1ccccc1`: the Potency entry was “inactive”.
For `C=CCOC(=O)COCCC(C)C`, the Potency result was “inactive”.
